Source: PubChem BioAssay (NCI)
Compounds without any hit were thinned out: in the full panel of roughly 79,000, 15% have a hit. Activity calls are given as the source filed them. No stated cut-off is given here; in the data, active means growth inhibition above about 70%; inactive means the rest.

Tests used:
[1] = NCI Yeast Anticancer Drug Screen. Data for the rad50 strain (AID 155);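 further: 0% = growth of vehicle-only cultures of the same strain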; details: S. cerevisiae rad50 strain growth inhibition, stronger effect = higher value
Summary of the method: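 Cells are treated with compound, grown, and their growth is then scored against vehicle-only cultures of the same repair-deficient yeast strain.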

[2] = NCI Yeast Anticancer Drug Screen. Data for the mec2-1 strain (AID 157); details: S. cerevisiae mec2-1 strain, stronger effect = higher value
Summary of the method: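 Growth inhibition is read against vehicle-treated controls after compound exposure of the mec2-1 yeast strain, which is defective in DNA damage repair or cell cycle control.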

[3] = NCI Yeast Anticancer Drug Screen. Data for the sgs1 mgt1 strain (AID 161);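 further: 0% = growth of cultures given vehicle only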; details: S. cerevisiae sgs1 mgt1 strain, stronger effect = higher value
Summary of the method: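 This yeast growth screen uses a strain with defined DNA-repair lesions; compound-treated growth is compared with vehicle-treated growth.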

[4] = NCI Yeast Anticancer Drug Screen. Data for the cln2 rad14 strain (AID 165);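 further: 0% = growth equal to vehicle treated cultures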; details: S. cerevisiae cln2 rad14 strain, stronger effect = higher value
Summary of the method: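 Growth inhibition, relative to vehicle-treated controls, is the read-out. The test organism is a yeast strain with defined genetic alterations, cln2 rad14.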

[5] = NCI Yeast Anticancer Drug Screen. Data for the bub3 strain (AID 167); details: S. cerevisiae bub3 mutant strain, stronger effect = higher value
Summary of the method: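 Part of a panel of yeast mutants defective in DNA damage repair or cell cycle regulation. Each strain is grown with compound, and inhibition is calculated relative to solvent-treated cultures.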

[6] = NCI Yeast Anticancer Drug Screen. Data for the mlh1 rad18 strain (AID 175); details: S. cerevisiae mlh1 rad18 strain growth inhibition, stronger effect = higher value
Summary of the method: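 Cells of a genetically altered yeast strain, deficient in DNA damage repair, were treated with compound. Their growth was then compared with that of vehicle-treated cultures to give inhibition.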

[7] = at 5.0 µM (retest, dose inferred, filed as 0.5)
[8] = at 50.0 µM (retest, dose inferred, filed as 5.0)

Measured: growth inhibition

c1cnc2ccc3c4cccnc4ccc3c2c1
active: [1]; [8] 95% | [1]; at 50.0 µM 96.8% | [2]; [8] 75% | [2]; at 50.0 µM 75% | [3]; [8] 81% | [5]; at 50.0 µM 75.8% | [6]; [8] 89% | [6]; at 50.0 µM 80.4%
inactive: [1]; [7] 12% | [2]; [7] 0% | [3]; [7] 7% | [3]; at 50.0 µM 61.3% | [4]; [7] -17% | [4]; [8] 67% | [4]; at 50.0 µM 59.5% | [5]; [7] 2% | [5]; [8] 66% | [6]; [7] 1%

CN(C)C=NCCNc1ccc([N+](=O)[O-])cn1
inactive: [1]; [7] -154% | [1]; [8] -166% | [1]; at 50.0 µM 4.4% | [2]; [7] -49% | [2]; [8] -57% | [2]; at 50.0 µM 4.2% | [3]; [7] -62% | [3]; [8] -66% | [3]; at 50.0 µM -6.6% | [4]; [7] -46% | [4]; [8] -59% | [4]; at 50.0 µM 24.5% | [5]; [7] -70% | [5]; [8] -77% | [5]; at 50.0 µM 19.8% | [6]; [7] -139% | [6]; [8] -120% | [6]; at 50.0 µM 3.6%

O=C(O)C(Cc1cc(I)c(O)c(I)c1)C1CCCCC1 (stereo not given)
inactive: [1]; [7] 12% | [2]; [7] 8% | [3]; [7] 3% | [4]; [7] 7% | [5]; [7] -11% | [6]; [7] 6%
active: [1]; [8] 99% | [1]; at 50.0 µM 99.2% | [2]; [8] 99% | [2]; at 50.0 µM 99.2% | [3]; [8] 97% | [3]; at 50.0 µM 99.3% | [4]; [8] 99% | [4]; at 50.0 µM 99% | [5]; [8] 99% | [5]; at 50.0 µM 99.3% | [6]; [8] 99% | [6]; at 50.0 µM 98.8%

CCOC(=O)C12CCSC1C1(C#N)C(C#N)=CC2(N=P(c2ccccc2)(c2ccccc2)c2ccccc2)n2c(=O)n(-c3ccccc3)c(=O)n21 (stereo not given)
active: [2]; [7] 93% | [5]; [7] 96% | [5]; at 50.0 µM 88.5%
inactive: [1]; [7] 45% | [1]; [8] 29% | [1]; at 50.0 µM 68% | [2]; [8] 18% | [2]; at 50.0 µM 39.9% | [3]; [7] 28% | [3]; [8] 8% | [3]; at 50.0 µM 59.9% | [4]; [7] 32% | [4]; [8] 34% | [4]; at 50.0 µM 58.5% | [5]; [8] 46% | [6]; [7] 46% | [6]; [8] 31% | [6]; at 50.0 µM 53.9%

CC1CCC2(CC1)OCC(C)O2 (stereo not given)
inactive: [1]; [7] 4% | [1]; [8] 1% | [1]; at 50.0 µM -19.9% | [2]; [7] 16% | [2]; [8] 5% | [2]; at 50.0 µM 5.45% | [3]; [7] -2% | [3]; [8] -12% | [3]; at 50.0 µM -24.4% | [4]; [7] 26% | [4]; [8] 15% | [4]; at 50.0 µM 19.8% | [5]; [7] 27% | [5]; [8] 34% | [5]; at 50.0 µM -0.9% | [6]; [7] 7% | [6]; [8] 1% | [6]; at 50.0 µM -8.8%
